We go through 16 compounds from PubChem BioAssay.

Active and inactive are the calls of the source.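 Rule for the calls, unless noted: active = compound raises GLP1 secretion from the human gut endocrine cells, with no numeric limit stated; inactive = the rest.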 Residues, ends and D or L forms follow the SMILES beside them.

Experiment [1] can be described thus: Wnt pathway potentiators raising nuclear beta-catenin – imaging, WNT3A-conditioned medium, mouse C2C12, NPC library, primary screen (AID 1117326; in the data active = nuclear beta-catenin stimulation mostly above about 4.2%, no sharp cut-off; inactive = mostly below about 10%; note: reference of the scale not given here). Particulars: stronger effect = higher value.
The nature of experiment [2]: stimulators of insulin release from INS-1E, primary screen, cell-based, 5 mM glucose, NPC library (AID 1117329;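 active = compound raises insulin release from rat beta cells at 5 mM glucose, no numeric limit stated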; note: reference of the scale not given here). Particulars: rat INS-1E insulin secretion, at 10 µM, stronger effect = higher value.
Experiment [3] is described as follows: growth inhibition of GSK3B-pretreated HCT116 cells – cell-based, CellTiter-Glo, 0.2 to 20 µM (AID 1117336;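 active = compounds lowering colon cancer cell viability after pretreatment blocking the GSK3B kinase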). As to conditions: HCT116 viability after GSK3B inhibitor, at 20 µM, stronger effect = higher value.
Experiment [4] in a line: inhibition of endothelial tube formation, primary screen, imaging, VEGF stimulated, CD31 staining, tube area, NPC library (AID 1117340;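 active = compound that reduces growth-factor-driven endothelial tube area in a mixed cell culture, no cutoff stated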). As to conditions: VEGF-stimulated ADSC/ECFC co-culture, at 10 µM, stronger effect = higher value.
Experiment [5] can be described thus: GLP1 release stimulators, primary, NCI-H716, NPC library (AID 1117341). Note: reference of the scale not given here. Particulars: NCI-H716 cells, at 10 µM, stronger effect = higher value.
A short description of experiment [6]: HCT116 colon cancer cell growth inhibition, primary screen, CellTiter-Glo luminescence, NPC library (AID 1117342;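 active = compounds that lower survival of HCT116 colon cancer cells in the luminescence readout, no numeric limit stated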). Particulars: at 20 µM (top of the series). A general note: In ATP-based viability assays light output follows the ATP content of the culture.
A short description of experiment [7]: reduced SW480 viability measured with CellTiter-Glo, NPC library, primary (AID 1117343;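 active = compounds that lower viability of the colon cancer cells in the luminescence readout, with no numeric limit stated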). As to conditions: CellTiter-Glo luminescence; at 20 µM (top of the series).
A short description of experiment [8]: NPC library primary testing for decreased DLD-1 cell viability via CellTiter-Glo (AID 1117346;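 active = compounds that lower survival of DLD-1 colon cancer cells in the luminescence readout, no cutoff given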). Particulars: DLD-1 viability, CellTiter-Glo luminescence; at 20 µM (top of the series).

Consider `O=C(O)/C=C\C(=O)O`, for which the nuclear beta-catenin stimulation was 1.1% (inactive) in experiment [1] (at 10 µM) and 1.9% in experiment [1] (stimulation, at 2 µM). The insulin secretion stimulation in experiment [2] was 2.7% (inactive). For the same compound, the viability decrease in experiment [3] is -27.8% (inactive). For the same compound, the tube area decrease in experiment [4] is -3.6% (inactive). The GLP1 secretion stimulation in experiment [5] was -3.8% (inactive). Further, the inhibition of viability in experiment [6] is 4.1% (inactive). Further, the viability decrease (inhibition) is 33.2% (inactive) in experiment [7] and -11% (inactive) in experiment [8].

Regarding `NC(Cc1ccc([N+](=O)[O-])cc1)C(=O)O` (centres undefined), the nuclear beta-catenin stimulation in experiment [1] (at 10 µM) was -0.2% (inactive); in experiment [1] (stimulation, at 2 µM), 0%. Besides, in experiment [2], the insulin secretion stimulation was -0.8% (inactive). For the same compound, the viability decrease in experiment [3] is -7.7% (inactive). Also, the tube area decrease in experiment [4] was -16.5% (inactive). Moreover, in experiment [5], the GLP1 secretion stimulation was -0.7% (inactive). Besides, in experiment [6], the inhibition of viability was -2.8% (inactive). Besides, the viability decrease (inhibition) is -1.7% (inactive) in experiment [7] and -20.4% (inactive) in experiment [8].

In the case of `C[C@H](CCC(=O)O)[C@H]1CC[C@H]2[C@H]3[C@@H](CC[C@]12C)[C@@]1(C)CC[C@@H](O)C[C@H]1C[C@@H]3O`, the nuclear beta-catenin stimulation is -1.6% (inactive) in experiment [1] (at 10 µM) and 0.2% in experiment [1] (stimulation, at 2 µM). Also, the insulin secretion stimulation in experiment [2] was 1% (inactive). The viability decrease in experiment [3] was -8.5% (inactive). In addition, the tube area decrease in experiment [4] was -26.9% (inactive). Also, the GLP1 secretion stimulation in experiment [5] is -1.3% (inactive). The inhibition of viability in experiment [6] was 7.3% (inactive). Also, the viability decrease (inhibition) is 6.1% (inactive) in experiment [7] and -6.8% (inactive) in experiment [8].

As to `C#Cc1ccc(-c2ccccc2F)cc1`, the nuclear beta-catenin stimulation in experiment [1] (at 10 µM) is -1.3% (inactive); in experiment [1] (stimulation, at 2 µM) it was -2.1%. For the same compound, in experiment [2], the insulin secretion stimulation was 0.3% (inactive). Moreover, in experiment [3], the viability decrease is -3.5% (inactive). Further, the tube area decrease in experiment [4] was 7.2% (inactive). The GLP1 secretion stimulation in experiment [5] was -0.7% (inactive). The inhibition of viability in experiment [6] was 0.6% (inactive). The viability decrease (inhibition) was -12.8% (inactive) in experiment [7] and 18.8% (inactive) in experiment [8].

`CN(C)CCCOC1(Cc2ccccc2)CCCCCC1`: the nuclear beta-catenin stimulation in experiment [1] (at 10 µM) was 6% (inactive); in experiment [1] (stimulation, at 2 µM), 5.8%. The insulin secretion stimulation in experiment [2] is 4.2% (inactive). For the same compound, the viability decrease in experiment [3] was -55.2% (inactive). For the same compound, the tube area decrease in experiment [4] is 17.7% (inactive). Moreover, the GLP1 secretion stimulation in experiment [5] was 6.8% (inactive). Besides, in experiment [6], the inhibition of viability is 7.6% (inactive). The viability decrease (inhibition) in experiment [7] is 33.2% (inactive); in experiment [8] it was -33.1% (inactive).

With `COC(=O)c1cccnc1`, the nuclear beta-catenin stimulation in experiment [1] (at 10 µM) is 1% (inactive); in experiment [1] (stimulation, at 2 µM), 1.1%. In addition, the insulin secretion stimulation in experiment [2] is -1.6% (inactive). In addition, in experiment [3], the viability decrease was -2.7% (inactive). Further, in experiment [4], the tube area decrease is -14.2% (inactive). Also, in experiment [5], the GLP1 secretion stimulation was 1.1% (inactive). Besides, the inhibition of viability in experiment [6] is -7.2% (inactive). Also, the values for the viability decrease (inhibition) in experiment [7] and in experiment [8] were 17.2% (inactive) and 1.25% (inactive), respectively.

As to `Clc1ccc2c(c1)Nc1ccccc1S2`, the nuclear beta-catenin stimulation in experiment [1] (at 10 µM) is 0.9% (inactive); in experiment [1] (stimulation, at 2 µM) it was -2.3%. For the same compound, in experiment [2], the insulin secretion stimulation was 4.2% (inactive). For the same compound, the viability decrease in experiment [3] was 55.6% (active). Further, the tube area decrease in experiment [4] was 26.5% (inactive). Moreover, in experiment [5], the GLP1 secretion stimulation is -3.1% (inactive). Further, the inhibition of viability in experiment [6] is 32.4% (inactive). The viability decrease (inhibition) in experiment [7] was 31.8% (inactive); in experiment [8] it was 17.5% (inactive).

As for `NCCNc1ccc(NCCN)c2c1C(=O)c1ccncc1C2=O`, the nuclear beta-catenin stimulation is 22.6% (inactive) in experiment [1] (at 10 µM) and 8.9% in experiment [1] (stimulation, at 2 µM). Also, the insulin secretion stimulation in experiment [2] is -0.4% (inactive). Further, the viability decrease in experiment [3] is 67.3% (active). The tube area decrease in experiment [4] was 91.4% (active). The GLP1 secretion stimulation in experiment [5] was -4.8% (inactive). Further, the inhibition of viability in experiment [6] was 47% (inactive). The results for the viability decrease (inhibition) in experiment [7] and in experiment [8] were 1.2% (inactive) and 14.7% (inactive), respectively.

For `CC(=O)N[C@@H](CO)C(=O)N[C@@H](CC(=O)O)C(=O)N[C@@H](CCCCN)C(=O)N1CCC[C@H]1C(=O)O` (Ac-SDKP-OH), the nuclear beta-catenin stimulation in experiment [1] (at 10 µM) is 0.3% (inactive); in experiment [1] (stimulation, at 2 µM), 0.6%. The insulin secretion stimulation in experiment [2] is 1.8% (inactive). The viability decrease in experiment [3] was -7.1% (inactive). Also, in experiment [4], the tube area decrease was -14.3% (inactive). The GLP1 secretion stimulation in experiment [5] is -1.6% (inactive). Besides, the inhibition of viability in experiment [6] is -0.1% (inactive). Also, the viability decrease (inhibition) was -6% (inactive) in experiment [7] and 7% (inactive) in experiment [8].

`CCNC(=O)NCc1cccc(Cl)c1`: the nuclear beta-catenin stimulation in experiment [1] (at 10 µM) was -1.7% (inactive); in experiment [1] (stimulation, at 2 µM), -0.5%. Also, the insulin secretion stimulation in experiment [2] was 2.2% (inactive). Further, the viability decrease in experiment [3] is -2% (inactive). In addition, the tube area decrease in experiment [4] is 13.7% (inactive). Moreover, the GLP1 secretion stimulation in experiment [5] is -2.9% (inactive). Further, in experiment [6], the inhibition of viability is 1.1% (inactive). Further, the figures for the viability decrease (inhibition) in experiment [7] and in experiment [8] were 1.2% (inactive) and -6.8% (inactive), respectively.

Regarding `OC(C#CCN1CCCC1)(c1ccccc1)c1ccccc1`, the nuclear beta-catenin stimulation was 1.6% (inactive) in experiment [1] (at 10 µM) and 0.1% in experiment [1] (stimulation, at 2 µM). Besides, the insulin secretion stimulation in experiment [2] was 4.7% (inactive). In experiment [3], the viability decrease was 20.5% (inactive). For the same compound, in experiment [4], the tube area decrease is 11.1% (inactive). Further, the GLP1 secretion stimulation in experiment [5] was 5.5% (inactive). For the same compound, the inhibition of viability in experiment [6] is 21.4% (inactive). Further, the viability decrease (inhibition) is 9.7% (inactive) in experiment [7] and -4.2% (inactive) in experiment [8].

Turning to `NS(=O)(=O)c1ccc(NC(=O)CCC(=O)O)cc1`, the nuclear beta-catenin stimulation in experiment [1] (at 10 µM) was -0.1% (inactive); in experiment [1] (stimulation, at 2 µM) it was -0.3%. In addition, the insulin secretion stimulation in experiment [2] was -2.4% (inactive). The viability decrease in experiment [3] is -9.65% (inactive). Besides, the tube area decrease in experiment [4] was -1.3% (inactive). In addition, in experiment [5], the GLP1 secretion stimulation is 0.1% (inactive). In addition, in experiment [6], the inhibition of viability is -10.5% (inactive). Besides, the viability decrease (inhibition) in experiment [7] was -26.6% (inactive); in experiment [8] it was -13.6% (inactive).

Consider `Oc1ccc(CCNCCCCCCNCCc2ccccc2)cc1O`, for which the nuclear beta-catenin stimulation in experiment [1] (at 10 µM) was 5% (inactive); in experiment [1] (stimulation, at 2 µM), 0.9%. Also, in experiment [2], the insulin secretion stimulation was 27.8% (active). Also, in experiment [3], the viability decrease is 83.3% (active). Moreover, the tube area decrease in experiment [4] was 31.4% (inactive). Further, the GLP1 secretion stimulation in experiment [5] is 0.6% (inactive). Moreover, the inhibition of viability in experiment [6] was 83.5% (active). The viability decrease (inhibition) is 99.5% (active) in experiment [7] and 101% (active) in experiment [8].

On to `COc1cc(C(=O)N2CCCCCCC2)cc(OC)c1OC`, for which the nuclear beta-catenin stimulation in experiment [1] (at 10 µM) is 0.9% (inactive); in experiment [1] (stimulation, at 2 µM), -1.2%. Besides, the insulin secretion stimulation in experiment [2] is 5% (inactive). Also, in experiment [3], the viability decrease was -2.3% (inactive). Also, the tube area decrease in experiment [4] is -2.6% (inactive). In addition, the GLP1 secretion stimulation in experiment [5] is 2.6% (inactive). In experiment [6], the inhibition of viability was 17.8% (inactive). In addition, the viability decrease (inhibition) in experiment [7] was -7.8% (inactive); in experiment [8], 7.8% (inactive).

With `CN(C)c1ccc(C(=C2C=CC(=[N+](C)C)C=C2)c2ccccc2)cc1`, the nuclear beta-catenin stimulation in experiment [1] (at 10 µM) is 4.5% (active); in experiment [1] (stimulation, at 2 µM), 63.1%. Further, the insulin secretion stimulation in experiment [2] is 0.2% (inactive). The viability decrease in experiment [3] was 100% (active). Also, the tube area decrease in experiment [4] is 109% (active). The GLP1 secretion stimulation in experiment [5] is 0.7% (inactive). The inhibition of viability in experiment [6] is 99.7% (active). Further, the viability decrease (inhibition) in experiment [7] and in experiment [8] was 102% (active) throughout.

Turning to `Cc1ncc(CO)c(C=O)c1O`, the nuclear beta-catenin stimulation was -0.2% (inactive) in experiment [1] (at 10 µM) and 0.6% in experiment [1] (stimulation, at 2 µM). Moreover, the insulin secretion stimulation in experiment [2] was 2.8% (inactive). For the same compound, the viability decrease in experiment [3] was -8.9% (inactive). Besides, in experiment [4], the tube area decrease was -6.1% (inactive). For the same compound, the GLP1 secretion stimulation in experiment [5] is -2.6% (inactive). Besides, the inhibition of viability in experiment [6] was 13.3% (inactive). Further, the viability decrease (inhibition) is 24.3% (inactive) in experiment [7] and -1.4% (inactive) in experiment [8].
